Screening data from PubChem.
Most compounds without a hit are left out; they make up all but 3.1% or so of the library.
MEKK2wt PB1 HTS: raises or lowers MEK5 binding to wildtype human MEKK2 PB1 domain. 1.1% of 290,000 active. bead flow cytometry, Alexa488-MEK5 binding to MEKK2 WT; actives lie on both sides. binding response (% of control), % at 10 µM. AID 1531. Q9Y2U5; in the data active = binding response below about 67% or above about 130%
UBC13 polyUb: human UBC13 polyubiquitination inhibition; AID 485273; 0.47% of 330,000 active; inhibition, % at 20 µM; UBC13 polyubiquitin chain formation, TR-FRET; P61088; in the data active = inhibition above about 45%, passing the limit was not always enough
MEKK3 PB1 HTS: raises or lowers MEK5 binding to the human MEKK3 PB1 domain. Q99759. 1.4% of 290,000 active. AID 1529. binding response (% of control), % at 10 µM. bead-based flow cytometry, Alexa488-MEK5 binding to MEKK3; actives lie on both sides; 0 = blocked by unlabeled MEK5, 100 = vehicle;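 active = binding response more than 3 SD above or below the average of its plate-row segment, actives on both sides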;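 also: Alexa488 bead fluorescence after subtracting the streptavidin-only scavenger bead signal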
Target sequence (Q99759 whole entry, looked up, the tested form may be a part): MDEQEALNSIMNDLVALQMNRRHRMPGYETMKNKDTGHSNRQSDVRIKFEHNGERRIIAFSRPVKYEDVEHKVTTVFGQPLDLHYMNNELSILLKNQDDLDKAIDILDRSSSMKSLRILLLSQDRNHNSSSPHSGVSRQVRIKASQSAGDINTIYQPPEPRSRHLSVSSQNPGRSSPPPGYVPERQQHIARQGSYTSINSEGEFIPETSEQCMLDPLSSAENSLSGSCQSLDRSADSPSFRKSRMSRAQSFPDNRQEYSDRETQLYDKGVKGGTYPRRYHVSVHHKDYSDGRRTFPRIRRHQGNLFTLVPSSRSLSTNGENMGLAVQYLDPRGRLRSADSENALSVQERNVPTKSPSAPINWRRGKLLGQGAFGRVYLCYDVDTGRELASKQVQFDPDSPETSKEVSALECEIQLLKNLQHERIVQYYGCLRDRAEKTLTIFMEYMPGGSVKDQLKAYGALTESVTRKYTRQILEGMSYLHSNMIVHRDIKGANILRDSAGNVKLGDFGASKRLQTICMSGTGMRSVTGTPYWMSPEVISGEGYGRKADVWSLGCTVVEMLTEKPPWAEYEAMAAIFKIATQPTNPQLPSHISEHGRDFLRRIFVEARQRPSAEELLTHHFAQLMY
ATG4B inh: blocks human ATG4B protease cleavage of LC3 substrate; ATG4B cleavage of LC3-PLA2, NBD-HPC fluorescence, 1 h; Q9Y4P1; AID 504462; inhibition, % at 8.33 µM; 0.51% of 340,000 active; in the data active = inhibition above about 40%
PREPL inh: human PREPL enzyme inhibition | recombinant PREPL, fluorescence polarization activity-based probe | 0.68% of 320,000 active | inhibition, % at 5.96 µM | Q4J6C6 | AID 2751; in the data active = inhibition above about 43%;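 also: 0% = enzyme with DMSO and 100% = wells lacking enzyme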
MEKK2 mut-MEK5: signal of MEK5 binding to mutant human MEKK2 PB1 domain; bead flow cytometry, Alexa488-MEK5 binding to MEKK2 mutant; percent response, % at 10 µM; 0.35% of 290,000 active; AID 1530; in the data active = percent response above about 24%, passing the limit was not always enough
MEKK2wt confirm: raises or lowers MEK5 binding to wildtype human MEKK2, retest | binding response (% of control), % at 10 µM | shares compounds with MEKK3 PB1 HTS | 2.4% of 5,900 active | bead flow cytometry, Alexa488-MEK5 binding to MEKK2 WT; actives lie on both sides; in the data active = binding response below about 16% or above about 210%; inactive = in between
MEKK2mut confirm: signal of MEK5 binding to mutant human MEKK2, retest; bead flow cytometry, Alexa488-MEK5 binding to MEKK2 mutant; 2% of 5,900 active; shares compounds with MEKK3 PB1 HTS; percent response, % at 10 µM; AID 1893; in the data active = percent response mostly above about 71%, no sharp cut-off; inactive = mostly below about 38%;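 also: higher means compound restores mutant binding toward wildtype level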
MEKK3-MEK5 inh: confirmation of inhibitors of MEK5 binding to human MEKK3 | shares compounds with MEKK3 PB1 HTS | bead flow cytometry, Alexa488-MEK5 binding to MEKK3; active compounds read low | binding response (% of control), % at 10 µM | 1.8% of 5,900 active | AID 1894;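 active = binding response below 72% of control, or above a set upper limit, though filed actives all read lower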;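 also: 100% = DMSO only wells and 0% = binding blocked by excess unlabeled MEK5; lower values mean stronger disruption of MEK5 binding to MEKK3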
* hit, by the source's call; nt = no result given; [ ] = remark or other dose.

SMILES	MEKK2wt PB1 HTS	UBC13 polyUb	MEKK3 PB1 HTS	ATG4B inh	PREPL inh	MEKK2 mut-MEK5	MEKK2wt confirm	MEKK2mut confirm	MEKK3-MEK5 inh
COc1ccccc1C#Cc1ccc2c(=O)c3ccccc3n(C)c2c1	66*[inhibitor]	-23	91	5	10	-9	86	-9	94
COc1cc(/C=N/n2cnnc2)ccc1OC(=O)c1ccncc1	70	2	56*[inhibitor]	6	4	-9	97	-5	98
COc1ccc(C2(C)NC(=O)N(CC(=O)Nc3ccc4[nH]c(=O)[nH]c4c3)C2=O)cc1 (stereo unspecified)	nt	0	nt	9	17	nt	nt	nt	nt
Cc1ccn2c(Nc3ccccc3C)c(-c3ccncc3)nc2c1	99	12	95	-2	1	0	nt	nt	nt
Cc1ccccc1C(=O)NNC(=O)CSc1nnc(C)n1-c1ccccc1	96	-5	64*[inhibitor]	9	-2	-1	100	-12	97
N#Cc1c2n(c(=S)n(-c3ccc(F)cc3)c1=O)CCCCC2	97	-7	102	1	9	-1	nt	nt	nt
Cc1ccc2cccc(S(=O)(=O)NC3CCS(=O)(=O)C3)c2n1 (stereo unspecified)	-1.0*[inhibitor]	-8	2.0*[inhibitor]	-1	23	-26	107	9	110
Cc1ccc(N=C(N(C)C)P(=O)(N(C)C)N(C)C)c(C)c1	77	0	72*[inhibitor]	-16	-3	-3	102	11	103
O=C(NC(Cc1ccccc1)C(=O)O)/C(=C/c1cccc([N+](=O)[O-])c1)NC(=O)c1cccc(Br)c1 (stereo unspecified)	95	2	100	8	2	4	nt	nt	nt
Cc1cccc(-c2sc(Nc3ccccc3)n[n+]2-c2ccc(F)cc2)c1	105	-3	105	-5	-3	9	nt	nt	nt
COc1ccccc1C(CCNCc1ccccc1)c1ccc(OC(C)C)cc1 (stereo unspecified)	158*	21	110	6	-21	24*	148	30	108
CSCCC(NS(=O)(=O)/C=C/c1ccccc1)C(=O)O (stereo unspecified)	111	-10	116	0	-11	1	nt	nt	nt
CCc1ccc(C(=O)NNC(=O)CCC2CCCCC2)cc1	99	-4	102	-8	-9	1	nt	nt	nt
COc1ccc(OC)c(N2Cc3cc(C)c(C)cc3C2)c1	10*[inhibitor]	-33	8.0*[inhibitor]	8	4	-27	91	-5	98
CCCCn1c(N)c(N(CCOC)C(=O)c2ccc(Cl)c(S(=O)(=O)N3CCCCC3)c2)c(=O)[nH]c1=O	nt	-1	nt	-11	2	nt	nt	nt	nt
CC(C)NC(=S)N1CCN(S(=O)(=O)c2cccc(C(F)(F)F)c2)CC1	98	5	97	-4	8	-1	nt	nt	nt
COc1cc(/C=N/OCC(=O)Nc2ccc(OC(F)F)cc2)ccc1OCc1ccccc1	108	4	135*	-5	-2	-1	99	-7	101
COc1ccc(NC(=O)COC(=O)c2ccc([N+](=O)[O-])o2)cc1Cl	123	-3	131*	-4	13	5	106	6	106
O=C(NC1CC2CCCC(C1)N2Cc1ccco1)NC12CC3CC(CC(C3)C1)C2 (stereo unspecified)	125	0	132*	-10	19	6	110	12	105
CC1(C)Cc2c(ccc3ccccc23)-c2nnc(-c3cccnc3)n21	-8.0*[inhibitor]	-5	0.0*[inhibitor]	-17	20	-22	103	2	100
C[C@@H]1CC=C[C@H]2[C@H]1C(=O)N(Cc1ccccc1)[C@H]2c1ccc(F)c(-c2ccc(N(C)C)cc2)c1	54*[inhibitor]	2	66*[inhibitor]	-3	8	2	100	-12	98
